Sampled rows, rich in hits. Any-hit rate of the full collection: about 2.8%.
EWS-Fli inh – blocks EWS/Fli oncoprotein-driven transcription | A673 NR0B1-luciferase reporter, viability-normalised | inhibition, % at 12.6 µM | hit rate 0.67% among 350,000 | AID 651661;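 active = mean inhibition of at least 50% after viability correction, with every replicate also passing that limit; inconclusive = mean reaches 50% but only one of two replicates passes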;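 note: firefly luciferase signal divided by Alamar Blue viability fluorescence both relative to DMSO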
LGR2 inh – inhibitors of bursicon-induced Drosophila LGR2 receptor cAMP signaling; HEK293 LGR2, CRE-luciferase, bursicon-stimulated, 4 h; inhibition, % at 9.99 µM; hit rate 0.35% among 380,000; AID 720647;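 active = drop in luminescence signal, shown as inhibition above about 50% in the replicate tests, limit read from the data, passing the limit was not always enough; inconclusive = probably only some replicates passing the limit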;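 note: agonist challenge used bursicon conditioned medium at about half maximal strength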
TROY NFkB inh – inhibitors of TROY-dependent NF-kB signaling | AID 1347056 | inhibition, % at 10 µM | hit rate 0.98% among 360,000 | Q293 LMP1-TROYcd NF-kB luciferase reporter, 4 h;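 active = compounds whose plate-normalised and pattern-corrected inhibition of the luciferase reporter signal at the single screening dose is 50% or more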
TWEAK Fn14 block – TWEAK-Fn14 signaling inhibition; AID 1159606; inhibition, % at 10 µM; TWEAK-stimulated Fn14 reporter cells, luciferase luminescence, 8 h; hit rate 2% among 360,000; in the data active = inhibition above about 50%
PAX8 reporter – lowers PAX8-driven luciferase in RMG-I cells; hit rate 1.2% among 360,000; RMG-I TPO-luciferase reporter, SteadyGlo, 24 h; inhibition, % at 12.6 µM; AID 652154;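 active = mean replicate inhibition at least 60% with every replicate also reaching 60%; inconclusive = only one of the two criteria is met; inactive = mean below 60% and not all replicates reaching 60%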;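 note: luciferase light reporting Pax8 driven TPO promoter activity; plate controls were median of neutral control wells for no effect and mitoxantrone controls for full effect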
The depositor's hits bear a star; ? = inconclusive; / = not tested or not shown.

SMILES	EWS-Fli inh	LGR2 inh	TROY NFkB inh	TWEAK Fn14 block	PAX8 reporter
CCC(=O)Nc1ccc2c(c1)C(=O)N(C)C[C@H](OC)[C@@H](C)CN(C(=O)CN1CCOCC1)[C@H](C)CO2	2	-10	/	/	/
CO[C@H]1CN(C)C(=O)c2ccc(NS(=O)(=O)c3ccc(-c4ccccc4)cc3)cc2OC[C@H](C)NC[C@H]1C	-2	-3	/	/	6
O=C(O)CCCCCCCCCCP(=O)(c1ccccc1)c1ccccc1	9	10	4	-94	7
O=C1C=C(NCCc2cc(Br)c(O)c(Br)c2)C(=O)c2ncccc21	19	74*	38	94*	101*
O=C(COC(=O)c1nc(Cl)c(Cl)c(Cl)c1Cl)NCc1ccccc1	31	-20	32	85*	26
CCCNC(=O)C[C@@H]1C[C@@H]2c3cc(NC(=O)C4CCC4)ccc3O[C@@H]2[C@H](CO)O1	-10	4	/	/	-11
COc1ccc(/C=C2\SC(=O)N(CCNC(=O)Cn3[nH]c(=O)c4ccccc4c3=O)C2=O)cc1	-1	-20	35	51*	3
O=C(/C=C\c1ccco1)Nc1nc(-c2ccc3ccccc3c2)cs1	7	55*	48	83*	14
C[C@@H]1CCCCO[C@H](CN(C)Cc2ccccc2)[C@@H](C)CN([C@@H](C)CO)C(=O)c2cc(NC(=O)Nc3ccc(C(F)(F)F)cc3)ccc2O1	?	3	/	/	119*
Cc1nc(Nc2nc(CSc3nc4ccccc4[nH]3)cc(=O)[nH]2)nc2ccccc12	/	82*	46	92*	102*
O=C(NNC(=S)Nc1cccc(C(F)(F)F)c1)c1cccc(Cl)c1	/	10	36	62*	-25
COc1ccc(S(=O)(=O)N2CCCCN3[C@H](CO)[C@H](c4ccc(C5=CCCC5)cc4)[C@H]3C2)cc1	9	10	/	/	5
COc1ccc(S(=O)(=O)N2CCC3(CC2)CN(C(=O)CN(C)C)[C@@H](CO)c2c3c3ccc(OC)cc3n2C)cc1	15	3	/	/	12
Cc1ccc(C(=O)Oc2ccccc2N2CCOCC2)cc1	6	8	-14	31	13
O=C(NC1=NCCS1)c1ccccc1	-34	6	-33	0	-19
COCCNC(=O)CSC1=N/C(=C/c2ccc(Cl)c(Cl)c2)C(=O)N1c1ccccc1F	/	4	23	57*	1
Cc1ccc(S(=O)(=O)N(C)C[C@@H]2Oc3c(cccc3N(C)C)C(=O)N([C@H](C)CO)C[C@@H]2C)cc1	-2	-13	/	/	2
OC(COc1ccc2cc(Br)ccc2c1)CN1CCCC1 (stereo not given)	-79	-28	55*	51*	/
COc1cc(/C=N/NC(=S)Nc2cccc(C(=O)O)c2)ccc1O	81*	91*	-60	-16	80*
CN(C)/N=C/c1ccc(Sc2ccc([N+](=O)[O-])cc2[N+](=O)[O-])o1	/	5	11	39	6
C[C@@H]1CN([C@@H](C)CO)C(=O)Cc2cc(NC(=O)Nc3ccc(F)cc3)ccc2O[C@H]1CN(C)S(=O)(=O)c1ccccc1	0	12	/	/	/
Cc1noc(C)c1S(=O)(=O)N(C)C[C@H]1Oc2ccc(NS(=O)(=O)c3cccs3)cc2CC(=O)N([C@H](C)CO)C[C@@H]1C	-11	1	/	/	-17
Cc1ccc(Nc2nc(CSc3nnc(-c4ccncc4)n3C)cs2)cc1	/	10	41	53*	-78
CCCCCc1ccc(OCCC[n+]2ccccc2)c(CCCCC)c1	38	15	47	67*	96*
CN(C)c1ccc(/C=N/NC(=O)c2ccc(-n3cnnn3)cc2)cc1	1	2	10	20	-3
SMILES	EWS-Fli inh	LGR2 inh	TROY NFkB inh	TWEAK Fn14 block	PAX8 reporter
CC1CCCC(NC(=O)CCNC(=O)c2ccc(Cl)cc2)C1C (stereo not given)	-3	-5	-28	-5	8
CCOc1ccc(Br)cc1C1C(C(=O)OC)=C(N)Oc2cc(N(C)C)ccc21 (stereo not given)	/	/	5	53*	/
C[C@H](CO)N1C[C@H](C)[C@@H](CN(C)Cc2cccc(F)c2)Oc2cc(-c3ccccc3)ccc2S1(=O)=O	4	5	/	/	/
C[C@@H]1CN([C@H](C)CO)C(=O)c2cc(NC(=O)NC3CCCCC3)ccc2O[C@H]1CN(C)Cc1ccc(Cl)c(Cl)c1	0	-11	/	/	/
C[C@H](CO)N1C[C@H](C)[C@@H](CN(C)C(=O)Nc2ccc(F)cc2)Oc2cc(-c3ccc(F)cc3)ccc2S1(=O)=O	34	3	/	/	/
Cc1ccc(S(=O)(=O)Nc2ccc3c(c2)C(=O)N([C@@H](C)CO)C[C@@H](C)[C@H](CN(C)S(=O)(=O)c2ccc(Cl)cc2)OCCCC[C@@H](C)O3)cc1	11	-6	/	/	84*
COC(=O)c1nn(-c2ccc3c(c2)CCN3C(C)=O)cc1O	/	/	76*	103*	/
Cc1cc(C)c(O)c(C(=O)CC2CC(=O)NC(=O)C2)c1	4	65*	/	/	/
COc1ccc(-n2nc(C(=O)N3CCCCC3)c(C)c(C#N)c2=O)cc1	32	-2	7	23	7
C[C@@H]1CN([C@@H](C)CO)C(=O)c2cc(NS(=O)(=O)c3ccc(F)cc3)ccc2O[C@@H](C)CCCCO[C@H]1CN(C)C(=O)c1ccncc1	-6	11	/	/	7
Oc1ccc(-c2cnns2)c(O)c1	22	26	-23	63*	14
C[C@H](CO)N1C[C@H](C)[C@H](CN(C)S(=O)(=O)c2ccccc2)OCCCC[C@H](C)Oc2ccc(NS(=O)(=O)c3ccc(F)cc3)cc2C1=O	2	-13	/	/	63*
C[C@@H]1CCCCO[C@@H](CN(C)C(=O)c2ccncc2)[C@@H](C)CN([C@H](C)CO)C(=O)c2cc(NS(=O)(=O)c3ccc(F)cc3)ccc2O1	-6	5	/	/	-25
Cc1cccc(NC(=O)c2onc3c2CCCC3)c1C	/	/	-61	-9	/
C[C@@H]1CN([C@@H](C)CO)C(=O)Cc2cc(NC(=O)Nc3ccc(C(F)(F)F)cc3)ccc2O[C@H]1CN(C)C(=O)NC1CCCCC1	39	13	/	/	80*
CC(CN1CCOCC1)OC(=O)c1ccc(Br)cc1 (stereo not given)	/	/	5	13	/
COc1cccc(N2CCN(C(=O)CCCCCNc3nc(=S)[nH]c4ccccc34)CC2)c1	0	?	70*	53*	-7
Oc1ccc(N2CCN(c3ncnc4sc(-c5ccccc5)cc34)CC2)cc1	49	-13	32	50	39
